This is part of a sample that, as a whole, favours compounds with a hit. Of some 83,000 tested, about 20% had one in any assay.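 Note: values are percent growth. 100 is the growth of untreated cells, values between 100 and 0 indicate rising inhibition; between -100 and 0 indicates cell death.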 Values without a mark were called inactive. The source made the active and inactive calls. Rule for the calls: active = growth percent below 10; inactive = the rest.

For this test, the system named is SW-620 colon. Put plainly: NCI-60 one-dose screen, 48 h (100 = growth as untreated, 0 = no growth, -100 = all killed). The note with it: 10 µM unless noted.
Consider `COc1ccc2c(c1)C(=O)/C(=C/c1ccc(OCC(=O)Nc3nccs3)cc1)O2`, for which the growth was -24% (active).

Take `CN1C(=O)N(C)C2C1NN=c1s/c(=C\c3ccccc3)c(=O)n12` (stereo not drawn): the growth was 21.7%.

For `O=S(=O)(NCCCNc1cc(-c2c(-c3cccc(O)c3)nc3sccn23)ccn1)c1cccc(Cl)c1`, the growth is 48.4%.

Regarding `Cn1ccc2c(c1=O)C(=O)c1nccc3c1c-2nc1ccccc13`, the growth is -76.3% (active).

Regarding `Cc1ccc(Cl)c(NS(=O)(=O)c2ccc(-c3cnc(C4CC4)o3)cc2)c1`, the growth is 18.6%.

Consider `Cn1cc(-c2csc(-c3cccc(F)c3)n2)c2cccnc21`, for which the growth is -49.8% [100 µM] (active).

With `CC(C)Sc1nc(NNC(N)=S)c(C#N)c(-c2ccc(F)cc2)n1`, the growth is 106%.

Turning to `Cc1c(C(=O)OC(=NC2CCCCC2)NC2CCCCC2)sc2c1c(=O)nc1c(C#N)n[nH]n12`, the growth is 107%.

Regarding `C=C(C)[C@@H]1CC[C@]2(C(=O)NC3CCCCC3)CC[C@]3(C)[C@H](CC[C@@H]4[C@@]5(C)CCC(=O)C(C)(C)[C@@H]5CC[C@]43C)[C@@H]12`, the growth is 93.6%.

On to `Clc1cccc(Cl)c1C(Nc1nc2ccccc2s1)Nc1nc2ccccc2s1`, for which the growth is 106%.

Regarding `Cc1cc[c-]cc1.Fc1c[c-]c(-c2ccccn2)c(F)c1.[Pt+2].c1ccc(P(C[PH+](c2ccccc2)c2ccccc2)c2ccccc2)cc1`, the growth was 14.6%.

Turning to `O=C(O)c1ccc2c(c1)CCC2`, the growth was 108%.

As to `C[C@H]1[C@H]2[C@H]3CC[C@@H]4[C@@]5(C)C/C(=C/c6ccco6)C(=O)C(C)(C)[C@@H]5CC[C@@]4(C)[C@]3(C)CC[C@]23CO[C@]1(C)[C@@H](C(=O)/C=C\c1ccco1)C3`, the growth was 99.3%.

For the origin of these results see PubChem BioAssay (NCI).
